Common to all, as to experiment: NCI-60 one-dose screen, 48 h (100 = growth as untreated, 0 = no growth, -100 = all killed)
What all share (conditions): 10 µM unless noted

Test [1] deals with HCT-15 colon.
In test [2] the test system is HT29 colon.
In test [3] the test system is SNB-75 CNS.
In test [4] the test system is SNB-19 CNS.
The subject of test [5] is U251 CNS.
Test [6] deals with PC-3 prostate.
Test [7] relates to SK-MEL-5 melanoma.
Test [8] relates to UACC-62 melanoma.
The test system of test [9] is LOX IMVI melanoma.
Test [10] relates to SK-MEL-28 melanoma.
Test [11] concerns SK-MEL-2 melanoma.
For test [12], the system named is EKVX NSCLC.
Test [13] concerns SN12C renal.
For test [14], the system named is UO-31 renal.
Test [15] has as its system TK-10 renal.
The test system of test [16] is ACHN renal.
For test [17], the system named is A498 renal.
Test [18] has as its system MOLT-4 leukemia.
Test [19] concerns SR leukemia.
Test [20] has as its system CCRF-CEM leukemia.

About 83,000 compounds went through this panel and 20% of them were active in at least one assay; those are over-represented in the sample as a whole.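 For each line, cells grew in 96-well plates with the test compound present at a single concentration for 48 hours.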 Unmarked numbers belong to inactive results. Activity calls are given as the source filed them. How the source made its calls: active means growth percent below 10; inactive means the rest.

For the compound `CCCn1c2cc(OCc3cn(-c4ccc(Cl)cc4)nn3)ccc2c2ccnc(C)c21`, the growth was 67.6% in test [1]; 30.7% in test [2]; 92.5% in test [3]; 80.6% in [4]; 47.5% in [5]; 71.2% in [6]. Also, the growth was 70.6% in [7]; 74.9% in test [8]; 65.1% in [9]; 92.3% in test [10]; 87% in test [11]; 80.1% in [12]. Besides, the growth in test [13] was 34.2%; in [14] it was 46.4%; in [15], 113%; in test [16] it was 34.3%; in [17], 76.2%; in [18], 57.1%. For the same compound, the growth in test [19] is -32.4% (active).
For `O=CN1N=C(c2ccc(Cl)cc2)CC1c1cccc(Nc2ccnc3cc(C(F)(F)F)ccc23)c1` (stereo not drawn), the growth in [1] is 71.2%; in test [2], 58.5%; in test [3], 74.9%; in test [4] it was 70.6%; in [5], 64.1%; in test [6], 48.9%. Besides, the growth in test [7] was 1.24% (active); in test [8] it was 63.7%; in [9], 51.5%; in [10], 90.8%; in test [11], 58%; in test [12], 58.7%. Also, the growth is 87.7% in [13]; 48.5% in [14]; 71% in [15]; 61.2% in [16]; 51.7% in test [20]; 33.8% in test [18]. The growth in test [19] is 30%.
Regarding `CCOc1ccc(C2N(c3cc(OC)c(OC)c(OC)c3)C(=O)C2(F)F)cc1` (stereo not drawn), the growth is 22.6% in test [1]; 12.3% in test [2]; 55.9% in test [3]; 54.1% in test [4]; 36.2% in [5]; 37.3% in [6]. In addition, the growth in test [7] is 6.76% (active); in [8], 51.6%; in test [9], 27.6%; in [10] it was 66.8%; in [11], 91.8%; in test [12], 75.3%. Besides, the growth is 51% in test [13]; 51.9% in test [14]; 103% in test [15]; 55.3% in [16]; 10.2% in [20]; 18.1% in test [18]. In addition, the growth in [19] was 16.2%.
On to `COc1cc(/C=N/Nc2nc(-c3ccc(F)cc3)c(C#N)c(N3CCOCC3)n2)ccc1O`, for which the growth in test [1] is 99.9%; in [2], 96%; in test [3] it was 84%; in [4], 92.9%; in test [5] it was 97.6%; in [6], 96.4%. The growth is 102% in [7]; 99% in [8]; 107% in test [9]; 99.9% in test [10]; 114% in test [11]; 90.5% in test [12]. For the same compound, the growth in test [13] was 89.4%; in test [14], 81.7%; in [15] it was 98.9%; in test [16], 91.3%; in test [20] it was 84.1%; in test [18], 73.4%. In addition, the growth in test [19] was 74.9%.
On to `CC[C@]12C=CCN3CC[C@@]4(c5cc(NC(=O)CCC(=O)O[C@H]6CC[C@H]7[C@@H]8CC[C@H]9CC(=O)CC[C@]9(C)[C@H]8CC[C@]67C)c(OC)cc5N(C)[C@H]4[C@@](O)(C(=O)OC)[C@@H]1OC(C)=O)[C@@H]32`, for which the growth in test [1] is 58.2%; in test [2] it was 39%; in [3], 57.1%; in [4] it was 84.7%; in test [5], 64.3%; in [6], 47.7%. For the same compound, the growth is 54.4% in test [7]; 81.2% in test [8]; 78.1% in [9]; 92.5% in [10]; 77.1% in [11]; 66% in test [12]. Also, the growth in test [13] was 71.2%; in test [14], 51.3%; in [15], 90.5%; in [16], 87.1%; in test [20] it was 9.54% (active); in test [18], 17.8%. Further, the growth in test [19] was 24.8%.
`COc1cc(/C=C/C(=O)c2cccs2)ccc1OCc1ccc(Cl)nc1`: the growth in test [1] is 62.5%; in test [2], 97.3%; in test [3] it was 119%; in test [4], 66.6%; in test [5], 35.3%; in test [6], 69%. Besides, the growth in test [7] is 87.2%; in test [8] it was 71.3%; in [9] it was 27.2%; in [10] it was 92%; in [11], 96.7%; in [12], 94.8%. The growth is 81.1% in test [13]; 57.2% in [14]; 111% in test [15]; 102% in [16]; 61.9% in test [20]; 86.6% in [18]. The growth in test [19] is 20.5%.
For `COc1ccc(NC(=O)c2sc3nc(C)c(C(C)=O)cc3c2N)cc1`, the growth in test [1] is 91.6%; in test [2] it was 83.5%; in test [3] it was 88.3%; in test [4], 96.1%; in [5] it was 95%; in test [6] it was 92%. Further, the growth in test [7] was 93.8%; in [8] it was 92.9%; in test [9], 105%; in [10], 94.1%; in test [11] it was 98.5%; in test [12], 97.2%. In addition, the growth was 101% in test [13]; 105% in [14]; 75.2% in test [15]; 95.3% in test [16]; 71.1% in test [17]; 84.9% in [18]. In addition, in test [19], the growth is 84.3%.

Values taken from PubChem BioAssay (NCI).
